Test results published in PubChem BioAssay AID841 (Emory University Molecular Libraries Screening Center, 2007).
Screen size: about 140,000 compounds; about 2,100 (1.5%) were called active. The sample as a whole holds a higher share of actives than the screen did. Unmarked numbers belong to inactive results. Cut-off read from the data, not from the text of the source: active = protection mostly above about 24% (no sharp cut-off); inactive = mostly below about 26%.

Test: compounds protecting cells from measles virus cytopathic effect, primary screen, measles RdRp inhibitor project, single point, MLSMR library, absorbance (AID 841)
Conditions: Measles virus-infected cells, CPE protection, at 4 µM, stronger effect = higher value

SMILES	protection (pct of control)
CCc1ccc2nc3sc(C(=O)Nc4nnc(CC)s4)c(N)c3cc2c1	1.37%
Cc1c(NC(=S)NCc2ccc(F)cc2)cccc1[N+](=O)[O-]	18%
COc1ccc(NC(=O)CN2C(=O)C(c3ccccc3)=NC23CCCCCC3)cc1OC	12%
COC(=O)C(C)Sc1nc2c(c(=O)n(C)c(=O)n2C)n1Cc1cccc(C)c1 (stereo not drawn)	13.3%
CCCCOc1ccc(CSC(=N)N)cc1[N+](=O)[O-]	23.1%
O=S(=O)(/N=C(/Nc1ccccc1)c1ccccc1)c1cccs1	4.51%
O=C(Nc1ccccc1Cl)c1ccccc1S(=O)(=O)c1ccccc1[N+](=O)[O-]	2.96%
OC(CN=c1sc2ccccc2n1CC(O)COc1ccccc1)COc1ccccc1 (stereo not drawn)	44.8% (active)
O=C(COc1ccccc1)NCc1ccc2c(c1)OCO2	17.1%
CCOc1ccc2nc(C(=O)N3CCCC(C)C3)sc2c1 (stereo not drawn)	14.9%
CCc1ccc(-c2cc(C(=O)NN3CCN(C)CC3)c3ccccc3n2)cc1	5.27%
COc1ccc(/C=C/C(=O)OCC(=O)Nc2cccc(Oc3ccccc3)c2)c(OC)c1	22.7%
CCOCCCNC(=O)C(NC(=O)c1ccc(=O)[nH]c1)c1ccc(C)cc1 (stereo not drawn)	6.13%
Cc1ccccc1CSc1nnc(Cn2c(=O)sc3ccccc32)n1C	42.8% (active)
COc1cc(/C=C2/C(=O)ON=C2C)ccc1OCc1ccccc1F	6.29%
CC(C)(C)C1CCC(=NNC(=O)c2ccc(Br)o2)CC1 (stereo not drawn)	3.96%
Cc1c(C(=O)Nc2cccc(Cl)c2)cn2c(nc3ccccc32)c1C#N	8.24%
COc1ccccc1-c1nnc(NC(=O)c2ccc3ncsc3c2)o1	19.4%
Cc1noc(C)c1COC(=O)Cn1c(C)nc2ccccc21	7.94%
COc1ccc(C(=O)Nc2sc(C)c(C)c2CN2CCOCC2)cc1	13.1%
Oc1ccccc1/C=N/n1c(-c2cccs2)n[nH]c1=S	36.6% (active)
COc1ccc(Cl)cc1C(=O)NCc1cn(C)nc1C	42.3% (active)
O=C(COC(=O)c1ccccc1)Nc1ccccc1Sc1ccccc1	6.19%
CC(=O)c1sc2nc(SCC(=O)N3CCCCC3)[nH]c(=O)c2c1C	61.4% (active)

SMILES	protection (pct of control)
Cc1ccnc(N2CCCC(C(=O)Nc3cc(F)ccc3C)C2)n1 (stereo not drawn)	46.4% (active)
O=C1CC(c2cccc(F)c2)C2=C(CCCC2=O)N1 (stereo not drawn)	11.2%
O=C(N/N=C/c1cc([N+](=O)[O-])ccc1O)/C(=C\c1cccs1)NC(=O)c1ccccc1	3.64%
O=C(CN1C(=O)c2cccc3cccc(c23)C1=O)N1CCCCC1	4.32%
Cn1ncc2c(NNC(=O)Cc3cccc4ccccc34)ncnc21	26.4% (active)
CN(C(=O)c1c(Cl)cnn1C)C12CC3CC(CC(C3)C1)C2	6.9%
CN(C)c1ccc(/C=N/NC(=O)c2ccc(Cn3cc(Br)cn3)o2)cc1	28.3% (active)
CN(C)CCOC(=O)C(c1ccccc1)C1(O)CCCC1 (stereo not drawn)	2.07%
COC(=O)c1ccc(C(=O)OC)c(NC(=S)N2CCCCC2)c1	5.41%
COc1ccc([N+](=O)[O-])cc1NC(=O)CCc1ccccc1	101% (active)
COC(=O)c1ccc(C(=O)OC)c(NC(=S)N2CCN(c3cc(Cl)ccc3C)CC2)c1	6.62%
CCCOC(=O)c1[nH]c2c(c1C)C(=O)CC(c1cc(OC)c(OC)c(OC)c1)C2 (stereo not drawn)	2.5%
COc1cc2c(cc1OC)C(=O)NCC(C)(C)O2	6.34%
CN(CC(=O)Nc1ccc(N2CCOCC2)cc1)CC(=O)Nc1ccccc1[N+](=O)[O-]	21%
CC(=O)NNC1=Nc2ccccc2N(C)C(C)C1 (stereo not drawn)	14.9%
CCc1ccc(NC2Nc3cc(C)nn3S2)cc1 (stereo not drawn)	40.8% (active)
Cc1cc(Cl)ccc1OCCCC(=O)NCc1ccncc1	6.27%
COc1cc(OC)nc(NC(=O)CCl)n1	15.4%
N#CC1(NC(=O)COc2ccc3oc4ccccc4c3c2)CCCCC1	21.4%
Cc1n[nH]c(=S)n1/N=C/c1ccc(Br)o1	7.57%
O=C(CCc1[nH]c2ccccc2c1Sc1ccccc1)N(CCO)CCO	8.37%
COc1ccc(C2CC(c3ccccc3)=NN2C(=O)c2ccc(Cl)c([N+](=O)[O-])c2)cc1 (stereo not drawn)	5.64%
COc1ccccc1-c1nnc(SCC(=O)Nc2cc(C)on2)o1	14.9%
CC1(C)C=C2[C@H]3CC[C@@H]4[C@@]5(C)CCC(=O)C(C)(C)[C@@H]5CC[C@@]4(C)[C@]3(C)CC[C@@]2(C(=O)O)CC1	44.7% (active)
